High-throughput results (PubChem)
GASC-1 inh: inhibitors of GASC-1 histone demethylase, primary screen, biochemical, fluorescence, DELFIA europium. actives 0.069% (n = 330,000). Lysine-specific demethylase 4C (Homo sapiens), Q9H3R0. inhibition, % at 2.35 µM. AID 2099, 2009. GST-JMJD2C(1-420) H3K9me3 demethylation;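 active = more than half of a compound's replicate wells show inhibition beyond 50%, single wells judged on their own value; inconclusive = some, but no more than half, of replicates pass 50% inhibition; inactive = no replicate passes 50% inhibition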;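 also: signal counts dimethyl H3K9 product captured on neutravidin plate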
Target sequence (Q9H3R0 1-420 limits assumed): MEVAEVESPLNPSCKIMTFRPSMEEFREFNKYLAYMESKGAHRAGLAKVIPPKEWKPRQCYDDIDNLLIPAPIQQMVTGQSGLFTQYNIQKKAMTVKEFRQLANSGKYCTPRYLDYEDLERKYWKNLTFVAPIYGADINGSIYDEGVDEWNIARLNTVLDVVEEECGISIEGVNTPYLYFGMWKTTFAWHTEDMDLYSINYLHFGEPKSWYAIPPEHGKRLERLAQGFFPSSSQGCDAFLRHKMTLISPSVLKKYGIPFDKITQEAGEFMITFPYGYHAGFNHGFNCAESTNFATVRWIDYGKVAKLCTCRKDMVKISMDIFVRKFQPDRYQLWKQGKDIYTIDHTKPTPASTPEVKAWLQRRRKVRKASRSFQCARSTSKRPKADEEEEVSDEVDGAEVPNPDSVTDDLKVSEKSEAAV
HDAC3 inhib: HDAC3 deacetylase inhibitors, primary screen, biochemical, fluorescence, cell-free homogeneous; recombinant HDAC3, fluorogenic peptide/trypsin coupled; inhibition, % at 8.3 µM; actives 0.15% (n = 320,000); AID 2718, 2010; in the data active = inhibition above about 26%, passing the limit was not always enough; inconclusive = no clear call, values can overlap the other calls
PolyA inhibitor: polyadenylation inhibitors in yeast reporter cells, primary screen, luminescence, S. cerevisiae; S. cerevisiae SKY197-pL101 polyadenylation reporter, beta-gal luminescence; efflux-impaired pdr1/pdr3 knockout yeast; score 100 = 6 SD above DMSO; activity score, % at 12 µM; actives 0.02% (n = 300,000);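 active = lowest replicate activity score at least 50, where 100 means six control SD above control mean; inconclusive = lowest score under 50 but half or more replicates reach 50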;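 also: yeast exposed to compound for 9 h at 30 °C; higher score means more reporter readthrough which indicates perturbed polyadenylation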
NALP3 yeast inh: NALP3 inflammasome inhibitors in reconstituted yeast, primary screen, luminescence, uHTS; Yeast reconstituted NLRP3/ASC/caspase-1, beta-gal luminescence, 24 h; inhibition, % at 10 µM; actives 0.39% (n = 330,000); AID 2825, 2010;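 active = inhibition of 50% or more; inactive = inhibition below 50%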
Efflux pump inh: inhibitors of Candida efflux pumps in yeast, primary screen, S. cerevisiae, Nile Red, multiplex | inhibition, % at 10 µM | S. cerevisiae Candida pump triplex | actives 0.44% (n = 330,000);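 active = plate passing quality check with inhibition over a set limit, or well fluorescence over plate mean plus 4 SD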;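 also: Nile Red retained in pooled yeast measured as flow cytometry median fluorescence; higher means more Nile Red kept so more efflux inhibition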
NALP1 inh: NALP1 inflammasome inhibitors in reconstituted yeast, colorimetric, S. cerevisiae, triplicate retest. actives 0.61% (n = 280,000). inhibition, % at 10 µM. S. cerevisiae NALP1/ASC/caspase-1 growth, X-gal OD620, 72 h; in the data active = inhibition mostly above about 24%, no sharp cut-off; inactive = mostly below about 32%
Of the large screens only hits and unclear results are named; the others gave an inactive call. An excerpt weighted towards active compounds, which were near 1.5% of everything screened.

CCc1ccc(NC(=O)c2cc(Br)ccc2Br)cc1	NALP1 inh 42
CCOC(=O)C1CN(S(=O)(=O)c2cc(OC)ccc2OC)C1	none
CN(C)c1ccc(/C=C(\C#N)C(=O)c2ccccc2)cc1	NALP1 inh 36.6 (no result: NALP3 yeast inh)
CN(Cc1ccccc1)C(=O)c1ccc([N+](=O)[O-])o1	NALP1 inh 48
CSCCC(NC(=O)c1ccc(Cl)cc1Cl)C(=O)NNC(=O)c1ccncc1 (centres undefined)	none (no result: PolyA inhibitor, NALP1 inh)
CCOc1ccc(S(=O)(=O)N(C)CC(=O)N2CCN(CC)CC2)cc1	none
CC1(C)N=C(C(=O)c2ccccc2)N(O)C1(C)O (centres undefined)	NALP1 inh 33
CC1CCCN(CCOCCOc2ccc(Br)cc2Cl)C1 (centres undefined)	NALP1 inh 48
Cc1ccc(CS(=O)(=O)c2nc3c(c(N(C)C)n2)CCCC3)cc1	none
O=C(NCc1ccccc1Cl)C1CCN(C(=O)c2ccco2)CC1	GASC-1 inh 57.9
CC(C)Oc1ccc(C(=O)Nc2c3c(nn2-c2ccccc2)CS(=O)(=O)C3)cc1	none
Cc1ccc(OCC(=O)N(c2ccccn2)C2CCCCC2)c(C)c1	NALP1 inh 43.6
C=CC[C@@H](CC(=O)N[C@@H](CO)Cc1ccccc1)C(=O)N[C@@H](COC(=O)[C@H](CC=C)CC(=O)OC(C)(C)C)Cc1c[nH]c2ccccc12	HDAC3 inhib 39 (no result: PolyA inhibitor, NALP1 inh)
COC(=O)c1ccccc1SC1CC(=O)N(c2ccccc2)C1=O (centres undefined)	NALP1 inh 78
Cc1ccccc1CCNC(=O)C1CCN(S(=O)(=O)c2ccc(-n3cnnn3)cc2)CC1	NALP1 inh 31 (no result: HDAC3 inhib, NALP3 yeast inh, Efflux pump inh)
Cc1nnc(SCC(=O)Nc2nccs2)n1C(C)C	none
C=CC[C@H](CC(=O)N[C@H](CO)Cc1ccccc1)C(=O)N[C@@H](COC(=O)[C@H](CC=C)CC(=O)OC(C)(C)C)Cc1c[nH]c2ccccc12	HDAC3 inhib 44 (no result: GASC-1 inh, PolyA inhibitor, NALP1 inh)
COC(=O)c1cccc(N2CCCC2=O)c1	none (no result: HDAC3 inhib, NALP1 inh)
CCN(CC)C(=O)[C@H]1C[C@H](CC(=O)NCCCOC)C(=O)N2CCc3c([nH]c4cc(CCC(=O)N(C)C)ccc34)[C@]12C	none (no result: GASC-1 inh, HDAC3 inhib, PolyA inhibitor, NALP3 yeast inh, NALP1 inh)
O=C(c1ccccc1)n1nc(-c2ccccc2)nc1NCc1ccco1	HDAC3 inhib 38.0
C=CC[C@@H](CC(=O)N[C@H](CO)Cc1ccccc1)C(=O)N[C@H](COC(=O)[C@@H](CC=C)CC(=O)OC(C)(C)C)Cc1c[nH]c2ccccc12	none (no result: PolyA inhibitor, NALP1 inh)
CC(C)N1C/C(=C/c2cccnc2)C(=O)/C(=C/c2cccnc2)C1	NALP1 inh 105.8 (no result: GASC-1 inh, HDAC3 inhib, PolyA inhibitor, NALP3 yeast inh, Efflux pump inh)
CCc1nc(N2CCN(C(=O)CCl)CC2)c2c3c(sc2n1)CC(C)CC3 (centres undefined)	NALP1 inh 40.2
S=C(c1ccc(-c2cccc(Cl)c2)o1)N1CCCCC1	NALP1 inh 38
O=C(Nc1ccc2oc(-c3ccncc3)nc2c1)c1ccco1	none
CCCCc1ccc(/C=C2\C(=O)c3ccccc3C(O)=C2C(=O)OCC)cc1	Efflux pump inh 1.1
O=C(Nc1cc(Br)ccc1O)c1cc(-c2ccc3c(c2)OCO3)on1	none
CCN(CC(=O)NCc1cccs1)C(=O)c1cc(S(=O)(=O)N2CCCCC2)ccc1Cl	none (no result: NALP1 inh)
O=C(Cn1cnc2ccccc2c1=O)NCCC(=O)Nc1ccc(F)cc1	none
COc1ccc(/C=N/NC(=O)CC(=O)NCc2cccnc2)cc1	NALP1 inh 23
O=C(CN1CCN(c2ccccc2)CC1)c1ccc2cc[nH]c2c1	NALP1 inh 38
CCCCC(=O)N1CCN(c2nc3ccc(Cl)cc3s2)CC1	none
CC(C)CC1(C)NC(=O)N(Cc2cc([N+](=O)[O-])cc3c2OCOC3)C1=O (centres undefined)	NALP1 inh 23.3
CC(=O)C(Cc1ccccc1)NC(=O)CN(C)Cc1ccccc1Cl (centres undefined)	none
O=C(O)c1cc(-c2ccc(Cl)cc2)n(-c2cccc(Cl)c2)n1	none
Cc1ccc(C2(C(F)(F)F)NC(=O)N3CCN=C3S2)cc1 (centres undefined)	none
COc1ccc(OC)c(NC(=O)CCN2C(=O)c3ccccc3C2=O)c1	none
C[C@@]12CC(=O)NC1N(C(=O)c1cccc(C(F)(F)F)c1)C(c1ccccc1OC(=O)c1cccc(C(F)(F)F)c1)C2 (some centres undefined)	HDAC3 inhib 42
CN(c1ccc(C(=O)O)cc1)S(=O)(=O)c1ccccc1	GASC-1 inh 65
COc1ccc(S(=O)(=O)N2CCN(C(=O)CCNC(=O)c3ccccc3Cl)CC2)cc1	none (no result: PolyA inhibitor, NALP1 inh)
O=C(Oc1ccc(Cl)cc1N1C(=O)CCC1=O)c1ccco1	HDAC3 inhib 34.1
O=C1C=C(c2cnc3ccccc3c2)C[C@@H](c2ccc3c(c2)OCO3)C1	none (no result: PolyA inhibitor, NALP1 inh)
Cc1cnc(CN(C)C(=O)CC2C(=O)NCCN2CCCc2ccccc2)[nH]1 (centres undefined)	none
O=[N+]([O-])c1cccnc1N1CCC(c2cc(-c3ccc(Cl)cc3)n[nH]2)CC1	HDAC3 inhib inconclusive, NALP1 inh 40
O=C(CCN1CCN(Cc2ccccc2)CC1)NNC(=O)Nc1cccc([N+](=O)[O-])c1	NALP1 inh 26
CCCCCCCC(=O)N/N=C/c1ccco1	none
C[C@H]1CN(CCc2ccccc2)C(=O)[C@@H]1CC(=O)NCc1ccccc1	GASC-1 inh 61
CCOC(=O)/C(C#N)=C1\SS/C(=C(/C#N)C(=O)OCC)S1	NALP1 inh 80
CC(C)Cn1c(SCC(=O)N(C)c2c(N)n(Cc3ccccc3)c(=O)[nH]c2=O)nc2ccccc21	none (no result: NALP1 inh)
COc1ccc(NCc2nnc(SCC(=O)c3ccc(OC)cc3)o2)cc1	HDAC3 inhib 41
O=C(NCCc1ccccc1)c1ccc([N+](=O)[O-])cc1	GASC-1 inh inconclusive
O=C(NCCc1ccccc1)C(=O)Nc1ccc([N+](=O)[O-])cc1	NALP1 inh 30
COc1ccccc1NC(=O)c1cccc(S(=O)(=O)N2CCOCC2)c1	none
CCOC(=O)C1=C(C)N=c2s/c(=C/c3cccc([N+](=O)[O-])c3O)c(=O)n2C1c1ccc(OC)cc1OC (centres undefined)	Efflux pump inh 0.7
Cc1ccc(C(=O)N(C)CC(=O)Nc2ccc(N3CCOCC3)cc2)s1	none (no result: NALP1 inh)
Cc1cnn(C(=O)c2cc(-c3ccccn3)nc3ccc(Cl)cc23)c1	NALP1 inh 41
CCOC(=O)C1=C(Cc2ccc(F)cc2)C(=O)c2ccccc2C1=O	none
CC(C(=O)O)N(c1ccccc1Cl)S(C)(=O)=O (centres undefined)	none (no result: PolyA inhibitor, NALP1 inh)
CCOC(=O)c1c(NC(=O)C2CCCO2)sc2c1CCC2 (centres undefined)	GASC-1 inh 52
